Measured values as given in ChEMBL document CHEMBL1961873, “Compounds: GSK PKIS; Assays: Nanosyn kinase panel” (2012).

Key:
[1] = test system: Epidermal growth factor receptor (Homo sapiens), P00533 [T790M]; details: at 1 µM
[2] = test system: Epidermal growth factor receptor (Homo sapiens), P00533 [L858R,T790M]; details: at 0.1 µM
[3] = test system: Epidermal growth factor receptor (Homo sapiens), P00533 [L858R,T790M]; details: at 1 µM
[4] = target: Ephrin type-A receptor 2 (Homo sapiens) (UniProt P29317); details: at 0.1 µM
Ephrin type-A receptor 2 (Homo sapiens), sequence (P29317 whole entry): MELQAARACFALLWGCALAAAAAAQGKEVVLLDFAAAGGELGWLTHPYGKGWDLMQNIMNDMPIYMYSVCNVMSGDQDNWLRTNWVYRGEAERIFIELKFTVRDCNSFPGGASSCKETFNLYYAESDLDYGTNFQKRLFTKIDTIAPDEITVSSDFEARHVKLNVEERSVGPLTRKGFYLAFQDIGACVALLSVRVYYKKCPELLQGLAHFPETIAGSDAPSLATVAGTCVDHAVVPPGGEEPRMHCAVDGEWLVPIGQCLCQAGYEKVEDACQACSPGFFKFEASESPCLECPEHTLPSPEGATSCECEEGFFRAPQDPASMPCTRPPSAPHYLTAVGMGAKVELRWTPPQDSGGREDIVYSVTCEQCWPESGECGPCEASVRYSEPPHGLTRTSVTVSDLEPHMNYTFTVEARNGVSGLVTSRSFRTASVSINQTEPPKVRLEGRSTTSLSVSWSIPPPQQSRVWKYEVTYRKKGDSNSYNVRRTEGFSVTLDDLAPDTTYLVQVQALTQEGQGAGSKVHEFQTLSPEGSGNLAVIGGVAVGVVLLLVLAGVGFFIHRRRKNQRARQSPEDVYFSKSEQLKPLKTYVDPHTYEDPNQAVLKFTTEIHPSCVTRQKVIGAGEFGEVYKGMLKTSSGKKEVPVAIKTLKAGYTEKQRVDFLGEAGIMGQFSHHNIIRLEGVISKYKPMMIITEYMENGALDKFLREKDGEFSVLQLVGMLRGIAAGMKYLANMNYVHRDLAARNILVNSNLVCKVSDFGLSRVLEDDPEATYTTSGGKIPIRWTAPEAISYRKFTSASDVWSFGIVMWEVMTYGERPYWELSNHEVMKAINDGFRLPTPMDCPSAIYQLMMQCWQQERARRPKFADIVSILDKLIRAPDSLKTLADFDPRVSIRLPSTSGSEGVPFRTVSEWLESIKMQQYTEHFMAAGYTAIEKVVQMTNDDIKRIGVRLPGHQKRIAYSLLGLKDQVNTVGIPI

[5] = target: Ephrin type-A receptor 2 (Homo sapiens) (UniProt P29317); details: at 1 µM
[6] = target: T1, Ephrin type-A receptor 3 (Homo sapiens) (UniProt P29320); details: at 0.1 µM
T1 sequence (whole entry): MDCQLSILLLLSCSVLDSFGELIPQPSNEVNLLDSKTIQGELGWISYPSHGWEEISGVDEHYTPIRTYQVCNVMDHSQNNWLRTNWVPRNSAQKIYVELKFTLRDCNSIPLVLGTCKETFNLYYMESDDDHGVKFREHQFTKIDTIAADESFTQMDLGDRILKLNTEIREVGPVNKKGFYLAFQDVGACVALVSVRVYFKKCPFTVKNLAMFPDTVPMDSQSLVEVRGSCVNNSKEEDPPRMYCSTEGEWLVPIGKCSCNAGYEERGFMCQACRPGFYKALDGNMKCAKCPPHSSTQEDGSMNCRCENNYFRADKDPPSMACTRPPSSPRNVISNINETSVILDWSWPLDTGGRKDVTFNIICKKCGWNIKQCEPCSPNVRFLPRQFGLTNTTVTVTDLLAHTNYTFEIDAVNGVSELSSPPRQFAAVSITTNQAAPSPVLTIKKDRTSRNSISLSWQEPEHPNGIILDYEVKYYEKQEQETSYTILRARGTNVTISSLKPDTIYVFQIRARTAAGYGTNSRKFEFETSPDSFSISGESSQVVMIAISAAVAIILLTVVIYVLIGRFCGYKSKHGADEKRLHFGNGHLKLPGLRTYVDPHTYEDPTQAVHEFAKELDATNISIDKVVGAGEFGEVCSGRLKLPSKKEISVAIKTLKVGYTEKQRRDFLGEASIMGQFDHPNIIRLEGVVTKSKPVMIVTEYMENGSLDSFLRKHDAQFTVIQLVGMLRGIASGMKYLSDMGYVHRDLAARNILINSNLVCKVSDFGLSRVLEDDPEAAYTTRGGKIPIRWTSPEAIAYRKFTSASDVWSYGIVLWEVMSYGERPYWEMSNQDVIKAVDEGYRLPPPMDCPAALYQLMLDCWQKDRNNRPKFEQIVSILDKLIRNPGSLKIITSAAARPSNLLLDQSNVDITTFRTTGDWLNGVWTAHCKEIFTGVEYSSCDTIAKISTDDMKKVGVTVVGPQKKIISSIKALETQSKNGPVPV

[7] = target: T1, Ephrin type-A receptor 3 (Homo sapiens); details: at 1 µM
[8] = target: Ephrin type-A receptor 4 (Homo sapiens) (UniProt P54764); details: at 0.1 µM
Ephrin type-A receptor 4 (Homo sapiens), sequence (P54764 whole entry): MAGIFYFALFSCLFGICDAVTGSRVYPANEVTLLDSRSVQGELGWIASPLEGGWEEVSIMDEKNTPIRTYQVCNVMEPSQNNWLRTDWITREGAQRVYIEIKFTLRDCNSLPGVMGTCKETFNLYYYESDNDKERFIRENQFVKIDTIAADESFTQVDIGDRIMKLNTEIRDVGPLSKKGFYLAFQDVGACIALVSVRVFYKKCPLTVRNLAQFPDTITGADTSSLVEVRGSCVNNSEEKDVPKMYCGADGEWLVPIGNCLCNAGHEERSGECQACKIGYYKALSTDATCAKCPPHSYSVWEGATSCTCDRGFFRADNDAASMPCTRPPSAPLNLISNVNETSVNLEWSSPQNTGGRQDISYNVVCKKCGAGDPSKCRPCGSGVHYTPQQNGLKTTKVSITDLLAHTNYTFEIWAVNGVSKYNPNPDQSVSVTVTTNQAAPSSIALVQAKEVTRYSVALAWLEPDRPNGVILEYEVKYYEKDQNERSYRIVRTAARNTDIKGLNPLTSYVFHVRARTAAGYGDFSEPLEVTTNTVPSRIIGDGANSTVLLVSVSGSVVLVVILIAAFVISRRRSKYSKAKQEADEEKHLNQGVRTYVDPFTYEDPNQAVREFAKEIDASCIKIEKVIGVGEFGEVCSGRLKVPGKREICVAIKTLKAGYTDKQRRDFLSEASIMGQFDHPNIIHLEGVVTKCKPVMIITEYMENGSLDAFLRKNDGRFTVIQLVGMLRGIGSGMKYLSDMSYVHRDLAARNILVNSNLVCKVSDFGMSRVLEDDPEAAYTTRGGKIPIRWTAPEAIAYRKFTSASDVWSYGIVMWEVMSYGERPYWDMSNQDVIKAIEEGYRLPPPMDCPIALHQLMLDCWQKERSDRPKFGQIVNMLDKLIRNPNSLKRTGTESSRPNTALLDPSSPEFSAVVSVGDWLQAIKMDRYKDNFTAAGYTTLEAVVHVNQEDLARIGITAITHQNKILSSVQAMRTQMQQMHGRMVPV

[9] = target: Ephrin type-A receptor 4 (Homo sapiens) (UniProt P54764); details: at 1 µM
[10] = target: T2, Ephrin type-B receptor 2 (Homo sapiens) (UniProt P29323); details: at 0.1 µM;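 also: reported as mean inhibition of EPHB2, from the GSK PKIS dataset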
T2 sequence (whole entry): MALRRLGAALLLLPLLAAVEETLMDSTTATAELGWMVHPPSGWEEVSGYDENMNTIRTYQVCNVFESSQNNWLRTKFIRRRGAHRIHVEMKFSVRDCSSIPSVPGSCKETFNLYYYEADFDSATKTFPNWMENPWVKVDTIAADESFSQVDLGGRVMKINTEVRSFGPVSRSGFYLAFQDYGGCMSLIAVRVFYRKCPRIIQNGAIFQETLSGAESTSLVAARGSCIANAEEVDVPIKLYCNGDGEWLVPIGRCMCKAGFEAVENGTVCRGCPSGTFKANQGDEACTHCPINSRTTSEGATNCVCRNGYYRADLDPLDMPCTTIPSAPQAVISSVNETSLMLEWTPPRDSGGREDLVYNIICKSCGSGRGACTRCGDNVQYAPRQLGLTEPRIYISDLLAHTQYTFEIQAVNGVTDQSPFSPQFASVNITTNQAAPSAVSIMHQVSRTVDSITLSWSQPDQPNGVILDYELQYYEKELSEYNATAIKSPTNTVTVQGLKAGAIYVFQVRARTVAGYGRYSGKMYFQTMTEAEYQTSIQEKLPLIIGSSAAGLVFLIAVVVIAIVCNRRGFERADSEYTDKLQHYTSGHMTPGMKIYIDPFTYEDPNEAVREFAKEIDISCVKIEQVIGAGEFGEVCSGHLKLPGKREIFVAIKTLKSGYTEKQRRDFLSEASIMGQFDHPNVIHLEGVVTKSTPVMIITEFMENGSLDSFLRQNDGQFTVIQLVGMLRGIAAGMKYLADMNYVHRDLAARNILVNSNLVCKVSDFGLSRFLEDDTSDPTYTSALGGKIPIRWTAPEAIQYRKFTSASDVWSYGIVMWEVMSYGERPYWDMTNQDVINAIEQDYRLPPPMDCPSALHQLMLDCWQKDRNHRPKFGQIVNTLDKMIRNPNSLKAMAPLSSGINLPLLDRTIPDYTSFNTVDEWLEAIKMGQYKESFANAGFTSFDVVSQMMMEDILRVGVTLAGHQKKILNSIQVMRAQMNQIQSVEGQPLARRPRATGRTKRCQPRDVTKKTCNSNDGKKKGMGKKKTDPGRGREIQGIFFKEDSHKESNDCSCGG

Epidermal growth factor receptor (Homo sapiens), P00533 [L858R,T790M], sequence (P00533 whole entry T790M/L858R, looked up): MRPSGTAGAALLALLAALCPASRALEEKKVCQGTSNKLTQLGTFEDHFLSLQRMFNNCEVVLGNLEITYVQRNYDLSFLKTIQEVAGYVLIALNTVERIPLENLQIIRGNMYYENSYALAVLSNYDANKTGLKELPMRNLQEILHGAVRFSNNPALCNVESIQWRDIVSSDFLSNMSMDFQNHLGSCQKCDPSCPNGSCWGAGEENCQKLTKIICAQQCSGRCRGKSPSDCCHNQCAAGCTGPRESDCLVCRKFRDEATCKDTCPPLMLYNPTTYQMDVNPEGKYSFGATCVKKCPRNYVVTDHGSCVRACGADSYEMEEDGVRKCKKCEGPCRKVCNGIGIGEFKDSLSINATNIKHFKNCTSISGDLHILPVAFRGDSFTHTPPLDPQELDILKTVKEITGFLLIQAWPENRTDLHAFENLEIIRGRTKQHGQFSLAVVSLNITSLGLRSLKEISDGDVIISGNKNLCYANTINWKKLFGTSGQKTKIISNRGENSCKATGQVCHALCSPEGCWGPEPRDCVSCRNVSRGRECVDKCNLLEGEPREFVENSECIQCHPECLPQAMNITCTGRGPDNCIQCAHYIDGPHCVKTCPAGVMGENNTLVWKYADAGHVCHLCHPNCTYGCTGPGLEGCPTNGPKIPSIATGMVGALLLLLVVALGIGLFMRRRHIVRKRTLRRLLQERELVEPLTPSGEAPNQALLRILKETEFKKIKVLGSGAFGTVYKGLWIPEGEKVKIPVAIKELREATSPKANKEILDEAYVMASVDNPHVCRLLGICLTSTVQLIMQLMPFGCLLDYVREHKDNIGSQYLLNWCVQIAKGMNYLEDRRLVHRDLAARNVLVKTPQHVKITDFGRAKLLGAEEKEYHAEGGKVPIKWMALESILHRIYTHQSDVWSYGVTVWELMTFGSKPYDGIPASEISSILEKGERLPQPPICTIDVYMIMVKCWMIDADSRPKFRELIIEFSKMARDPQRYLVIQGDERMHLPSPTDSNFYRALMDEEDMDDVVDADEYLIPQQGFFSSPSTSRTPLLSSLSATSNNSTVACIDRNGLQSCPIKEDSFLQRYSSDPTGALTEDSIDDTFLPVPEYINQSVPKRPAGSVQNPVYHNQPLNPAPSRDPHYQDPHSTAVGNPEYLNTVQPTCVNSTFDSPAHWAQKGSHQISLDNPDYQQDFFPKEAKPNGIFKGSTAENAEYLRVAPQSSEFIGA
Epidermal growth factor receptor (Homo sapiens), P00533 [T790M], sequence (P00533 whole entry T790M): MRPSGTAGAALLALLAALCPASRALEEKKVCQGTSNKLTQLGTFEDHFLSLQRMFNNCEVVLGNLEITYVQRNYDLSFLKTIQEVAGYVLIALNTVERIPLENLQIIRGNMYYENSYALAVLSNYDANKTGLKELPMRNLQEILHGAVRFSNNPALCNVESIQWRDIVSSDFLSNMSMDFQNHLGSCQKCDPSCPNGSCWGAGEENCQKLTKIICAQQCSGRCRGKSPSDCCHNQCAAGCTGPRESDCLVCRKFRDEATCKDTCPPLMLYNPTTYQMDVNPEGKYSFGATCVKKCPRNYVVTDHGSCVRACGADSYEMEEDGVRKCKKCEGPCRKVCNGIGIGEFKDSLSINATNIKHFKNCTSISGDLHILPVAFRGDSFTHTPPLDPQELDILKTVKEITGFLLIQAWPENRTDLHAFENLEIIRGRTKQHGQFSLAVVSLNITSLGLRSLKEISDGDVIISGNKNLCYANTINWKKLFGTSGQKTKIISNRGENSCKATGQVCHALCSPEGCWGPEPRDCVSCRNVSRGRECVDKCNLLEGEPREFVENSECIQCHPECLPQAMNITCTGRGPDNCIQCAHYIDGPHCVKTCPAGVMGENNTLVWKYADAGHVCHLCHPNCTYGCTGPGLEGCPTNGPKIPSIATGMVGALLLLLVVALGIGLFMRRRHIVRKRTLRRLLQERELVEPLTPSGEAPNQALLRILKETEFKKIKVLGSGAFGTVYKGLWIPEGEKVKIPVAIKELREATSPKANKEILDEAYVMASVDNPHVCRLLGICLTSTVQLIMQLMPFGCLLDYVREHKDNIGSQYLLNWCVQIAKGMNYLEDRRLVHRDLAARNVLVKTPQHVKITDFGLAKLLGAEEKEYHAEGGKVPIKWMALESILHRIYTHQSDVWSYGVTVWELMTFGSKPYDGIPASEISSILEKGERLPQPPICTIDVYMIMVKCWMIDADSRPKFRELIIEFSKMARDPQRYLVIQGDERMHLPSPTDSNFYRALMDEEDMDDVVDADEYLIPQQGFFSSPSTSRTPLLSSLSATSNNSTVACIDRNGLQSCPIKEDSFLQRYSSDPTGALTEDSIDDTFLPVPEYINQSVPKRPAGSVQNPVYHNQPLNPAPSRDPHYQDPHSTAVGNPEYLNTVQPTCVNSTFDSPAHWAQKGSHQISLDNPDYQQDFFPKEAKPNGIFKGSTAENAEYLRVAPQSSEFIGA

SMILES	inhibition [1] [%]	inhibition [2] [%]	inhibition [3] [%]	inhibition [4] [%]	inhibition [5] [%]	inhibition [6] [%]	inhibition [7] [%]	inhibition [8] [%]	inhibition [9] [%]	inhibition [10] [%]
CCn1c(-c2nonc2N)nc2c(C#CC(C)(C)O)ncc(OC3CCNCC3)c21	1.16	1.78	0.14	1.52	0.34	1.03	3.69	4.06	6.59	-2.87
COc1cc(Nc2nccc(Nc3ccc4c(C)n[nH]c4c3)n2)cc(OC)c1OC	5.15	4.13	20.9	28	71	6.23	15.3	41.4	75.2	19.3
COc1ccc(-c2cc3c(N)ncnc3o2)cc1	-2.06	-0.41	-0.81	-3.93	-2.53	-3.56	-2.59	-2.85	1.4	-3.46
CCc1nn2ncccc2c1-c1ccnc(NC2CC2)n1	1.56	-2.33	0.76	0.52	0.58	2.4	3.87	4.8	8.02	-1.23
COc1ccc(-c2nn3ncccc3c2-c2ccnc(Nc3ccc4c(c3)OCCO4)n2)cc1	5.19	0.11	17.8	-0.24	0.86	-1.04	0.38	0.61	13.8	1.72
COC(=O)Nc1nc2ccc(S(=O)(=O)c3ccc(NC(=O)Nc4cc(C(F)(F)F)ccc4F)cc3)cc2[nH]1	0.19	0.89	-0.68	2.49	6.48	3.46	4.35	4.8	9.4	6.82
COc1ccc(-c2oc3ncnc(N)c3c2-c2ccc(NC(=O)Nc3cc(C(F)(F)F)ccc3F)cc2)cc1	3.03	-0.45	7.47	87.9	95.7	82.1	87.1	87.3	87.6	85.7
CC1=C(C(=O)Nc2cc(Cl)c3[nH]ncc3c2)C(c2ccc(C(F)(F)F)cc2)CC(=O)N1 (centres undefined)	4.57	1.19	1.94	-2.83	-2.1	2.24	2.48	8.02	6.71	1.63
CCN1CCC(CC(=O)Nc2n[nH]c3nnc(-c4cccc(F)c4F)cc23)CC1	3.4	1.92	1.26	0.75	1.02	3.31	2.84	5.3	7.67	-4.82
Cc1cccc2c1NC(=O)/C2=N\Nc1ccc(S(N)(=O)=O)cc1	0.35	3.72	1.46	2.85	3.42	4.1	3.43	6.06	7.18	7.03
CS(=O)(=O)CCNCc1ccc(-c2ccc3ncnc(Nc4ccc(OCc5ccccc5)c(C(F)(F)F)c4)c3c2)o1	2.12	3.43	0.97	2.24	0.59	8.45	2.73	6.33	7.84	7.71
CN1CCC(n2cnc(-c3ccc(F)cc3)c2-c2ccnc(N)n2)CC1	1.75	-4.77	0.83	0.47	-0.42	1.8	2.95	5.99	7.11	5.98
CCCN1CCC(c2ccc(Nc3nc(Nc4cc(F)ccc4C(N)=O)c4cc[nH]c4n3)c(OC)c2)CC1	81.7	53.7	89.1	1.29	-0.82	3.91	4.22	6.74	12.9	6.06
NS(=O)(=O)c1ccc(N/N=C2\C(=O)Nc3ccc4ncccc4c32)cc1	-0.36	1.77	5.28	1.99	9.56	5.42	12.4	8.83	31	8.06
FC(F)(F)c1cccc(-c2nn3ncccc3c2-c2ccnc(Nc3ccc4c(c3)OCCO4)n2)c1	8.22	2.69	15.9	2.29	1.84	2.54	3.44	4.56	7.91	3.11
Clc1ccc(-c2nn3ncccc3c2-c2ccnc(Nc3ccccc3)n2)cc1	14.4	9.72	53.3	-1.33	2.12	1.69	7.97	3.45	23.3	8.11
CCNC(=O)O[C@H]1CN[C@H](C#Cc2cc3ncnc(Nc4ccc(OCc5cccc(F)c5)c(Cl)c4)c3s2)C1	10.6	2.62	4.48	3.3	2.25	6.99	4.34	8.98	6.16	8.39

SMILES	inhibition [1] [%]	inhibition [2] [%]	inhibition [3] [%]	inhibition [4] [%]	inhibition [5] [%]	inhibition [6] [%]	inhibition [7] [%]	inhibition [8] [%]	inhibition [9] [%]	inhibition [10] [%]
c1ccc(COc2ccc(Nc3ncnc4ccc(-c5ccco5)cc34)cc2)cc1	5	-0.19	-1.64	0.9	-0.47	-0.08	0.71	0.05	2.86	
CC(C)COC(=O)c1ccc2c(c1)/C(=C/Nc1ccc(S(N)(=O)=O)cc1)C(=O)N2	-2.28	-2.38	3.71	-3.29	-3.24	-2.74	0.31	-1.11	1.79	-3.84
Cc1ccc(O)cc1Nc1ccnc2cc(-c3ccccn3)ccc12	15.3	3.59	30.4	34.4	80.2	79.3	87.5	91.2	90.9	90.5
CNC(=O)c1cncc(/C=C/c2ccccc2Cl)c1	5.34	1.14	-0.51	3.31	2.6	1.03	1.99	3.99	15	-0.8
COc1ccc(CNC(=O)c2ccc(-c3cc(-c4nnc(C)o4)ccc3C)cc2)cc1	5.47	3.26	3.61	2.44	2.41	1.41	4.21	5.67	15.7	7.58
COc1ccc2c(-c3ccnc(Nc4cccc(OC(F)(F)F)c4)n3)cnn2n1	3.37	2.65	2.88	1.21	2.29	6.89	7.93	11.3	24.1	5.72
COc1cc(/C=N/Nc2ncnc3[nH]ncc23)ccc1O	4.2	-0.56	5.5	6.02	21	5.55	16.5	14.9	55.3	11.7
COc1ccc2[nH]c3c4[nH]c5ccc(OC)cc5c4c4c(c3c2c1)C(=O)NC4=O	17.9	9.7	53.1	2.52	0.85	5.78	6.32	10.1	22.6	10.7
COC(=O)c1sc(-n2cnc3cc(OC)c(OC)cc32)cc1OCc1ccccc1C(F)(F)F	-0.3	-1.64	1.53	2.23	3.86	4.53	3.54	9.09	4.17	6.43
Fc1ccc(-c2nn3ncccc3c2-c2ccnc(Nc3ccc4c(c3)OCCO4)n2)cc1	63.8	45.5	88.1	2.48	14.4	7.69	18.2	17.1	55.5	34.3
Cc1ccc2c(-c3ccnc(Nc4ccccc4)n3)c(-c3ccc(F)cc3)nn2n1	51.1	33.7	81.9	6.42	15	9.53	18.1	11.5	52.1	24.9
CCn1c(-c2nonc2N)nc2cnc(Oc3cccc(NC(=O)c4ccc(N(C)C)cc4)c3)cc21	0.52	-1.54	-0.4	-2.08	-3.39	2.26	4.01	4.68	-0.31	5.07
CNC(=O)c1cc(-c2ccc(F)cc2)cc(-c2ccc(S(=O)(=O)N3CCCC3)cc2)c1N	0.62	-0.37	2.95	-2.99	-1.92	2.55	2.23	5.15	6.55	2.73
Fc1ccc(-c2cc(-c3c[nH]nc3-c3ccccn3)ccn2)cc1	5.56	-1.9	6.43	1.25	0.94	3.9	4.31	11.9	14.8	3.6
CN1CCC(n2cnc(-c3ccc(F)cc3)c2-c2ccnc(Nc3ccccc3)n2)CC1	15.5	9.65	49.1	0.44	0.04	1.78	4.18	7.5	13.3	12.9
O=S(=O)(CCNCc1ccc(-c2ccc3ncnc(Nc4ccc(OCc5cccc(F)c5)c(Cl)c4)c3c2)o1)c1ccccc1	6.26	1.22	1.97	1.86	1.73	4.61	6.18	5.63	13.3	14.7
